Shown are actives, neighbours in structure and some others; about 4% of the full set was active somewhere.
GDH-TPI inh: GDH-TPI coupled enzyme inhibition counter-screen | GDH-TPI coupled enzyme counterscreen, NADH absorbance | inhibition, % at 4.8 µM | 360,000 compounds, 1.2% hits; in the data active means inhibition above about 30%;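 further: 0% = DMSO wells and 100% = wells lacking the enzyme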
RecA splice inh: Mtb RecA intein splicing inhibition; inhibition, % (concentration not given with the values); cell-free RecA intein splicing, fluorescence; AID 2221; 290,000 compounds, 0.75% hits; P9WHJ3; in the data active means inhibition above about 30%; inconclusive means no clear call, values can overlap the other calls;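 further: 0% = vehicle wells and 100% = reference inhibitor control wells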
Rv3671c protease: Rv3671c (M. tuberculosis) protease inhibition | inhibition, % at 5.96 µM | P9WHR9 | 320,000 compounds, 0.048% hits; in the data active means inhibition above about 38%;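 further: extracellular domain of Rv3671c used as enzyme; 0% = enzyme with DMSO and 100% = no enzyme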
Mtb UGM inh: inhibitors of M. tuberculosis UDP-galactopyranose mutase | AID 504406 | inhibition, % at 10 µM | P9WIQ1 | purified UGM, fluorescence polarization probe displacement | 320,000 compounds, 0.06% hits; in the data active means inhibition above about 10%, passing the limit was not always enough; inconclusive means no clear call, values can overlap the other calls
Target sequence (P9WIQ1 whole entry, looked up): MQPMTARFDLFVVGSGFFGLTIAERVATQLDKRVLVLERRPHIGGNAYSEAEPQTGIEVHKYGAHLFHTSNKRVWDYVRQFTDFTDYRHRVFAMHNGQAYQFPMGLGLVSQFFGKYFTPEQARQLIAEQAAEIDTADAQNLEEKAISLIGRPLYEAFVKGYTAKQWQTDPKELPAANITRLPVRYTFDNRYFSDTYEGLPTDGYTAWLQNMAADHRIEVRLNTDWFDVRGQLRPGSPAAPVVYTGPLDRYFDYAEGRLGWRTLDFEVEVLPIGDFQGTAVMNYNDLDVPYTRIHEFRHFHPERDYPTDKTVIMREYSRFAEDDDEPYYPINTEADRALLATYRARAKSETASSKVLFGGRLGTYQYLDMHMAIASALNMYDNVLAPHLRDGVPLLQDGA
Mtb FBA inh: inhibitors of M. tuberculosis fructose-bisphosphate aldolase | purified M. tuberculosis FBA, fluorescence read-out | 360,000 compounds, 2.3% hits | inhibition, % at 1 µM | AID 588726 | P9WQA3; in the data active means inhibition above about 27%;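 further: 0% = vehicle and 100% = reference inhibitor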
Mtb bLac sens: beta-lactam sensitization of Mtb H37Rv; M. tuberculosis H37Rv growth with meropenem, percent inhibition; inhibition, % at 25 µM; 330,000 compounds, 0.27% hits; AID 434955;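 further: growth measured after seven days incubation then overnight dye step; 0% = bacteria only wells and 100% = bacteria with antibiotic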
GFP chromo cs: counter-screen GFP chromophore formation inhibition; shares compounds with RecA splice inh; cell-free GFP chromophore formation, fluorescence; EC50, µM; 2,100 compounds, 83% hits
Active calls of the source: *; ? = inconclusive; . = not tested or not shown. Unless noted, how the calls were made is not given here.

SMILES	GDH-TPI inh	RecA splice inh	Rv3671c protease	Mtb UGM inh	Mtb FBA inh	Mtb bLac sens	GFP chromo cs
CCOC(=O)C(Nc1ccc2ccccc2c1)C(=O)OCC	5	71*	-8	-2	9	99	22*
O=C(Cc1ccccc1Cl)NC1(O)C(=O)c2ccccc2C1=O	-9	51*	-76	-2	0	0	12*
N=C1CCC(=N)c2c1c(O)c1ccccc1c2O	-3	91*	-17	2	0	7	28*
CCCc1cc(=O)oc2cc(C)cc(OCC(=O)Nc3ccc(S(N)(=O)=O)cc3)c12	7	-1	-5	3	19	5	.
COc1cc(C)ccc1OCc1cc(C(=O)N(Cc2nccn2C)C(C)C)no1	7	-1	-10	-1	0	-6	.
Cc1ccccc1N1C(=O)C(Cl)=C(N2CCOCC2)C1=O	-1	59*	6	-7	-2	2	12*
COc1cc2c(cc1OC)C(c1cc(Br)ccc1F)N(C(=O)CCl)CC2 (stereo not drawn)	-2	86*	-7	1	-1	100	4.5*
O=C(O)c1cccc(Nc2nc3ccccc3nc2NS(=O)(=O)c2ccccc2)c1	20	.	8	5	21	2	.
CCCCCC1C(=O)C[C@@H]2CCN3C(=O)CCC[C@H]1[C@H]23 (stereo partly drawn)	-4	.	.	.	2	.	.
O=C1c2cccnc2-c2ncccc21	5	-1	-9	4	2	-17	.
CC(C)(C)OC(=O)N1CC=C2C(C#N)=C(N)C(C#N)(C#N)C(c3cccs3)C2C1 (stereo not drawn)	6	53*	-7	-2	2	9	10*
CC(=O)Oc1ccc2c(=O)c(-c3ccccc3)coc2c1	0	5	9	0	15	76	.
CCOC(=O)c1sc2nc(C)nc(NCc3ccccc3OC)c2c1C	5	3	-4	-1	0	2	.
Cc1c(Cl)cccc1NC(=O)COC(=O)C12CC3CC(CC(O)(C3)C1)C2	8	.	7	-1	1	-9	.
Cc1ccc(-c2nc3ccccc3nc2-c2ccccc2)cc1	2	14	2	1	17	-15	.
O=C1c2ccccc2-c2onc3ccc(Oc4ccccc4)c1c23	11	86*	-62	1	-3	100	0.81*
O=[N+]([O-])c1cccc(C2CC(c3ccccc3)=NN2c2ccccc2)c1 (stereo not drawn)	19	7	2	1	0	9	.
COC(=O)c1[nH]c(=O)c2ccccc2c1O	18	81*	-29	3	4	-2	15*
COc1ccc2cc(CN(Cc3ccco3)Cc3nnnn3C3CCCCC3)c(=O)[nH]c2c1	27	7	-4	-2	4	5	.
CCCCCCCCCCCCCCCC[N+](C)(C)CC	8	44*	1	1	0	84	17*
COc1cc(Cc2nccc3cc(OC)c(OC)cc23)c(NC(C)=O)cc1OC	-6	1	2	2	0	-1	.
C#CCOc1ccc(Br)cc1C(c1c(C)[nH][nH]c1=O)c1c(C)[nH][nH]c1=O	-3	94*	-7	4	0	0	2.2*
CCOC1(OCC)C(c2ccc(N)cc2)C(C#N)(C#N)C1(OCC)OCC (stereo not drawn)	14	.	0	-4	-1	-6	.
COc1ccc(-c2cc(C(F)(F)F)nc(S(=O)(=O)CCCC(=O)Nc3cccc(O)c3)n2)cc1OC	9	62*	.	.	0	.	19*
O=C(Nc1cccc(OC(=O)c2ccco2)c1)c1ccco1	-3	33*	1	1	-1	91	>38
Cc1ccc(Sc2ccc(NC(=O)CCl)cc2)c(C)c1	.	90*	-11	1	.	98	8.1*
N#CC1=C(N)Oc2n[nH]c(-c3cccs3)c2C1c1cccnc1 (stereo not drawn)	4	69*	-18	1	-3	7	>38
Fc1ccc(-[n+]2nc(Nc3ccccc3)sc2-c2c3ccccc3cc3ccccc23)cc1	9	49*	4	-1	-3	100	16*
COc1ccc(/C=C/C(=O)c2ccc[nH]2)cc1OC	24	-1	-4	-2	0	3	.
